Consider five compounds from the supplement of paper PMC6897291.

The structures appear in SMILES notation.

In the test the test system is U-2932. Put plainly: growth inhibition by drug alone (1 - RLU/untreated control) (fraction); higher = stronger inhibition. The following applies: 177Lu-lilotomab satetraxetan 0 ug/ml. On the procedure:
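U-2932 ABC-DLBCL cells were pretreated or not for 18 h with 1 ug/ml 177Lu-lilotomab satetraxetan (600 MBq/mg), washed and seeded (3000 cells/well) on 384-well plates pre-printed with the Selleck Cambridge Cancer Compound library. Viability was read by RealTime-Glo luminescence on days 3-6 after seeding. Effect = 1 - RLU/mean RLU of the 48 untreated no-drug control wells per plate; Bliss score = (M-E)/(1-Fa), with E the expected Bliss-additive effect.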

`Cc1cc2c(C(C)C)c(O)c(O)c(C=O)c2c(O)c1-c1c(C)cc2c(C(C)C)c(O)c(O)c(C=O)c2c1O` [Gossypol]: the “growth inhibition by drug alone” value runs as follows: (10 nM, time (day): 3) -0.0803; (10 nM, time (day): 4) -0.0436; (10 nM, time (day): 5) -0.0537; (10 nM, time (day): 6) -0.0327; (1000 nM, time (day): 3) -0.00328; (1000 nM, time (day): 4) 0.00751. The “growth inhibition by drug alone” value (1000 nM, time (day): 5) worked out at 0.00351 and the “growth inhibition by drug alone” value (1000 nM, time (day): 6) came out at 0.0148.

Turning to `CC[C@@H](C(=O)[C@@H](C)[C@@H](O)[C@H](C)[C@@H]1O[C@@H]([C@@H](CC)C(=O)O)CC[C@@H]1C)[C@H]1O[C@]2(C=C[C@@H](O)[C@]3(CC[C@@](C)([C@H]4CC[C@](O)(CC)[C@H](C)O4)O3)O2)[C@H](C)C[C@@H]1C` [Salinomycin (Procoxacin)], the “growth inhibition by drug alone” value is, setting by setting: (10 nM, time (day): 3) 0.136; (10 nM, time (day): 4) 0.115; (10 nM, time (day): 5) 0.00536; (10 nM, time (day): 6) -0.0492; (1000 nM, time (day): 3) 0.311; (1000 nM, time (day): 4) 0.423. Also, the “growth inhibition by drug alone” value is, setting by setting: (1000 nM, time (day): 5) 0.542; (1000 nM, time (day): 6) 0.721.

As to `O=P1(N(CCCl)CCCl)NCCCO1` (stereo not given) [Cyclophosphamide monohydrate], the “growth inhibition by drug alone” value was -0.0368 (10 nM, time (day): 3); -0.0191 (10 nM, time (day): 4); -0.0185 (10 nM, time (day): 5); 0.00793 (10 nM, time (day): 6); -0.0419 (1000 nM, time (day): 3); -0.0135 (1000 nM, time (day): 4). Moreover, the “growth inhibition by drug alone” value runs as follows: (1000 nM, time (day): 5) -0.0461; (1000 nM, time (day): 6) -0.0745.

`C[C@]12CCC(=O)C(O)=C1CC[C@@H]1[C@@H]2CC[C@]2(C)C(=O)CC[C@@H]12` [Formestane]: the “growth inhibition by drug alone” value (10 nM, time (day): 3) was -0.0202; the “growth inhibition by drug alone” value (10 nM, time (day): 4) is -0.0416; the “growth inhibition by drug alone” value (10 nM, time (day): 5) is -0.00849; the “growth inhibition by drug alone” value (10 nM, time (day): 6) was determined as 0.0511; the “growth inhibition by drug alone” value (1000 nM, time (day): 3) was -0.0617; the “growth inhibition by drug alone” value (1000 nM, time (day): 4) was -0.0526. Also, the “growth inhibition by drug alone” value by setting is: (1000 nM, time (day): 5) -0.0433; (1000 nM, time (day): 6) 0.0231.

In the case of `O=C(O)c1nn(Cc2ccc(Cl)cc2Cl)c2ccccc12` [Lonidamine], the “growth inhibition by drug alone” value (10 nM, time (day): 3) was 0.129; the “growth inhibition by drug alone” value (10 nM, time (day): 4) was 0.0861; the “growth inhibition by drug alone” value (10 nM, time (day): 5) was 0.00199; the “growth inhibition by drug alone” value (10 nM, time (day): 6) was -0.13; the “growth inhibition by drug alone” value (1000 nM, time (day): 3) was 0.0943; the “growth inhibition by drug alone” value (1000 nM, time (day): 4) amounted to 0.0942. Moreover, the “growth inhibition by drug alone” value (1000 nM, time (day): 5) is -0.0767 and the “growth inhibition by drug alone” value (1000 nM, time (day): 6) was -0.0595.
